Here are results for 27 sequences from article PMC11006913.

Holding throughout (assay): PBM; 200 nM protein, PBS
Details in all cases: dsDNA, one strand shown

Assay [1] concerns the target HOXB4 (Homo sapiens, UniProt P17483 148-234).
Assay [2] addresses HOXB4 (Homo sapiens, UniProt P17483 148-234, V174I).
Assay [3] deals with T1, NKX2-6 (Homo sapiens, UniProt A6NCS4 118-204).
T1 sequence: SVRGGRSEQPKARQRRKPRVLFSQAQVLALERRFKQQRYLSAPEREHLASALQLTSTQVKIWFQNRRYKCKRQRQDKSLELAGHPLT

The target of assay [4] is T2, NKX2-6 (Homo sapiens, UniProt A6NCS4 118-204, F151L).
T2 sequence: T1 sequence with F34L

In assay [5] the target is PROP1 (Homo sapiens, UniProt O75360 56-141).
Assay [6] addresses PROP1 (Homo sapiens, UniProt O75360 56-141, R99H).
Assay [7] concerns the target PROP1 (Homo sapiens, UniProt O75360 56-141, F88S).
Assay [8] concerns the target SHOX (Homo sapiens, UniProt O15266 103-189).
Assay [9] addresses T3, PAX4 (Homo sapiens, UniProt O43316 9-242, F177V).
T3 sequence: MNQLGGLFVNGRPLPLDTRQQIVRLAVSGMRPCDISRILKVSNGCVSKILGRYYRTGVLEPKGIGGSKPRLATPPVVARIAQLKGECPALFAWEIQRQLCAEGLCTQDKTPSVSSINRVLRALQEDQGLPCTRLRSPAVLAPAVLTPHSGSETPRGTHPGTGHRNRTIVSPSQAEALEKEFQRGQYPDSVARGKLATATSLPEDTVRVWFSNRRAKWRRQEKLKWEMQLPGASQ

Assay [10] addresses T4, PAX4 (Homo sapiens, UniProt O43316 9-242, F177Y).
T4 sequence: T3 sequence with V169Y

A further assay addresses ALX3 (Homo sapiens, UniProt O95076 139-225, N203S).
The target of assay [11] is CRX (Homo sapiens, UniProt O43186 26-111, R41L).
The target of assay [12] is T5, VENTX (Homo sapiens, UniProt O95231 78-163, R121Q).
T5 sequence: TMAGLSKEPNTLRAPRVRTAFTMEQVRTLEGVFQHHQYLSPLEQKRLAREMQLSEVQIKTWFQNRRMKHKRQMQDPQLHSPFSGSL

The target of assay [13] is T6, VENTX (Homo sapiens, UniProt O95231 78-163).
T6 sequence: T5 sequence with Q44R

Assay [14] addresses HOXA7 (Homo sapiens, UniProt P31268 116-202).
Assay [15] addresses ALX4 (Homo sapiens, UniProt Q9H161 200-286).
The target in assay [16] is T7, VENTX (Homo sapiens, UniProt O95231 78-163, Y115F).
T7 sequence: T5 sequence with Y38F, Q44R

Assay [17] addresses ALX4 (Homo sapiens, UniProt Q9H161 200-286, Q225E).
Assay [18] concerns the target SHOX (Homo sapiens, UniProt O15266 103-189, R173C).
For assay [19], the target named is VAX1 (Homo sapiens, UniProt Q5SQQ9 86-172).
Assay [20] concerns the target VAX1 (Homo sapiens, UniProt Q5SQQ9 86-172, T142I).
For assay [21], the target named is HOXA7 (Homo sapiens, UniProt P31268 116-202, W177C).
Assay [22] addresses VAX1 (Homo sapiens, UniProt Q5SQQ9 86-172, K157R).
Assay [23] has as its target CRX (Homo sapiens, UniProt O43186 26-111).
In assay [24] the target is CRX (Homo sapiens, UniProt O43186 26-111, E42D).

Numbering of substitutions follows the chain as printed.

HOXB4 (Homo sapiens, UniProt P17483 148-234, V174I), sequence (P17483 148-234 V174I): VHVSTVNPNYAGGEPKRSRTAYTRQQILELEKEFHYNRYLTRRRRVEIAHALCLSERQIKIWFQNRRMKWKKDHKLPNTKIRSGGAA
SHOX (Homo sapiens, UniProt O15266 103-189), sequence (O15266 103-189): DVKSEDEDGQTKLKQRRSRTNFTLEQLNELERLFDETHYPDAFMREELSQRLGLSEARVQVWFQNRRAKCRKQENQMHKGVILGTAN
HOXB4 (Homo sapiens, UniProt P17483 148-234), sequence (P17483 148-234): as the sequence (P17483 148-234 V174I) above, with I27V counted along it
PROP1 (Homo sapiens, UniProt O75360 56-141), sequence (O75360 56-141): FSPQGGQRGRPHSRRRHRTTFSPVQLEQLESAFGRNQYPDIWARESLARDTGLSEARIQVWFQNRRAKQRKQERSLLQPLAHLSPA
CRX (Homo sapiens, UniProt O43186 26-111, R41L), sequence (O43186 26-111 R41L): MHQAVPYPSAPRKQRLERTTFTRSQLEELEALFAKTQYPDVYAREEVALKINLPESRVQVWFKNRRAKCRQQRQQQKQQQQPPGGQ
PROP1 (Homo sapiens, UniProt O75360 56-141, F88S), sequence (O75360 56-141 F88S): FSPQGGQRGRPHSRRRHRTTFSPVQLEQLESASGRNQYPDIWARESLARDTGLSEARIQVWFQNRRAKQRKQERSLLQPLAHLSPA
PROP1 (Homo sapiens, UniProt O75360 56-141, R99H), sequence (O75360 56-141 R99H): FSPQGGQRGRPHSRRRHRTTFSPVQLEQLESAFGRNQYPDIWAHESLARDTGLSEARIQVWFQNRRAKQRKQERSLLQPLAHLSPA
SHOX (Homo sapiens, UniProt O15266 103-189, R173C), sequence (O15266 103-189 R173C): as the sequence (O15266 103-189) above, with R71C counted along it
ALX3, sequence (O95076 139-225 N203S): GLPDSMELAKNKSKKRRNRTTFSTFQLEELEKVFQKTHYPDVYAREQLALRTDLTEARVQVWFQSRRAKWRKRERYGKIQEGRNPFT
VAX1 (Homo sapiens, UniProt Q5SQQ9 86-172, K157R), sequence (Q5SQQ9 86-172 K157R): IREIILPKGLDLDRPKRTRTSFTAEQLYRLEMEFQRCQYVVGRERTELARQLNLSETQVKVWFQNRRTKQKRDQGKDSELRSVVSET
VAX1 (Homo sapiens, UniProt Q5SQQ9 86-172, T142I), sequence (Q5SQQ9 86-172 T142I): as the sequence (Q5SQQ9 86-172 K157R) above, with T57I, R72K counted along it
HOXA7 (Homo sapiens, UniProt P31268 116-202, W177C), sequence (P31268 116-202 W177C): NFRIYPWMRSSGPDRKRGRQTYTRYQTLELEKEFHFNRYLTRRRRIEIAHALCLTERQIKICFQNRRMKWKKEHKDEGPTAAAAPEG
CRX (Homo sapiens, UniProt O43186 26-111), sequence (O43186 26-111): as the sequence (O43186 26-111 R41L) above, with L16R counted along it
CRX (Homo sapiens, UniProt O43186 26-111, E42D), sequence (O43186 26-111 E42D): as the sequence (O43186 26-111 R41L) above, with L16R, E17D counted along it
HOXA7 (Homo sapiens, UniProt P31268 116-202), sequence (P31268 116-202): as the sequence (P31268 116-202 W177C) above, with C62W counted along it
ALX4 (Homo sapiens, UniProt Q9H161 200-286, Q225E), sequence (Q9H161 200-286 Q225E): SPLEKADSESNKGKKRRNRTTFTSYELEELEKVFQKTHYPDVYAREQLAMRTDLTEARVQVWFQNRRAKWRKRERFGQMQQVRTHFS
ALX4 (Homo sapiens, UniProt Q9H161 200-286), sequence (Q9H161 200-286): as the sequence (Q9H161 200-286 Q225E) above, with E26Q counted along it
VAX1 (Homo sapiens, UniProt Q5SQQ9 86-172), sequence (Q5SQQ9 86-172): as the sequence (Q5SQQ9 86-172 K157R) above, with R72K counted along it

With CCCGAGCC, the binding signal with HOXB4 [1] is 7.67 upbm affinity estimate (log intensity, higher = more binding, comparable within an allelic series); with HOXB4 [2] it was 7.83 upbm affinity estimate (log intensity, higher = more binding, comparable within an allelic series); with NKX2-6 [3], 9.42 upbm affinity estimate (log intensity, higher = more binding, comparable within an allelic series); in the assay with NKX2-6 [4], 9.3 upbm affinity estimate (log intensity, higher = more binding, comparable within an allelic series).

For CAGTGTGC, the binding signal in the assay with HOXB4 [1] is 7.61 upbm affinity estimate (log intensity, higher = more binding, comparable within an allelic series); in the assay with HOXB4 [2], 7.69 upbm affinity estimate (log intensity, higher = more binding, comparable within an allelic series); with PROP1 [5] it was 6.79 upbm affinity estimate (log intensity, higher = more binding, comparable within an allelic series); with PROP1 [6], 6.58 upbm affinity estimate (log intensity, higher = more binding, comparable within an allelic series); in the assay with PROP1 [7], 6.78 upbm affinity estimate (log intensity, higher = more binding, comparable within an allelic series).

Turning to CATATGGG, the binding signal in the assay with SHOX [8] was 7.77 upbm affinity estimate (log intensity, higher = more binding, comparable within an allelic series).

For the sequence GCTGATGA, the binding signal with SHOX [8] was 8.21 upbm affinity estimate (log intensity, higher = more binding, comparable within an allelic series).

Regarding TCATAACA, the binding signal in the assay with SHOX [8] was 8.35 upbm affinity estimate (log intensity, higher = more binding, comparable within an allelic series).

GAATTAGA: the binding signal with SHOX [8] was 9.8 upbm affinity estimate (log intensity, higher = more binding, comparable within an allelic series).

As to AATCGTGT, the binding signal with SHOX [8] is 8.39 upbm affinity estimate (log intensity, higher = more binding, comparable within an allelic series).

Turning to ATCTATTG, in the assay with SHOX [8], the binding signal was 8.32 upbm affinity estimate (log intensity, higher = more binding, comparable within an allelic series).

Consider ATTAAAGC, for which the binding signal with HOXB4 [1] was 11.7 upbm affinity estimate (log intensity, higher = more binding, comparable within an allelic series); with HOXB4 [2] it was 11.9 upbm affinity estimate (log intensity, higher = more binding, comparable within an allelic series); in the assay with NKX2-6 [3], 11.1 upbm affinity estimate (log intensity, higher = more binding, comparable within an allelic series).

Consider ATTGCTAC, for which the binding signal with SHOX [8] was 8.23 upbm affinity estimate (log intensity, higher = more binding, comparable within an allelic series).

With GAACTAAA, the binding signal with SHOX [8] was 8.27 upbm affinity estimate (log intensity, higher = more binding, comparable within an allelic series).

For AAACTAAG, the binding signal in the assay with SHOX [8] was 8.12 upbm affinity estimate (log intensity, higher = more binding, comparable within an allelic series).

As to AAATTATC, in the assay with SHOX [8], the binding signal is 10.4 upbm affinity estimate (log intensity, higher = more binding, comparable within an allelic series).

Take AATCGGTA: the binding signal with SHOX [8] is 8.66 upbm affinity estimate (log intensity, higher = more binding, comparable within an allelic series).

GATTATTA: the binding signal with HOXB4 [1] is 12.9 upbm affinity estimate (log intensity, higher = more binding, comparable within an allelic series); with HOXB4 [2] it was 13.5 upbm affinity estimate (log intensity, higher = more binding, comparable within an allelic series); with PAX4 [9], 10.6 upbm affinity estimate (log intensity, higher = more binding, comparable within an allelic series); in the assay with PAX4 [10], 11 upbm affinity estimate (log intensity, higher = more binding, comparable within an allelic series).

For TAACGACA, the binding signal in the assay with SHOX [8] is 8.33 upbm affinity estimate (log intensity, higher = more binding, comparable within an allelic series).

TTAGGAAA: the binding signal in the assay with SHOX [8] was 8.58 upbm affinity estimate (log intensity, higher = more binding, comparable within an allelic series).

GAATTACA: in the assay with SHOX [8], the binding signal was 9.41 upbm affinity estimate (log intensity, higher = more binding, comparable within an allelic series).

As to TAAATGGA, the binding signal with SHOX [8] is 8.78 upbm affinity estimate (log intensity, higher = more binding, comparable within an allelic series).

Turning to ATTACTTA, the binding signal with HOXB4 [1] is 12.1 upbm affinity estimate (log intensity, higher = more binding, comparable within an allelic series); with HOXB4 [2], 12.5 upbm affinity estimate (log intensity, higher = more binding, comparable within an allelic series); with ALX3 it was 8.71 upbm affinity estimate (log intensity, higher = more binding, comparable within an allelic series).

As for GCATTAAA, in the assay with SHOX [8], the binding signal was 8.99 upbm affinity estimate (log intensity, higher = more binding, comparable within an allelic series).

For CTCAATAA, the binding signal in the assay with SHOX [8] is 9.16 upbm affinity estimate (log intensity, higher = more binding, comparable within an allelic series).

CTTAAGCA: the binding signal with HOXB4 [1] is 10.1 upbm affinity estimate (log intensity, higher = more binding, comparable within an allelic series); in the assay with HOXB4 [2], 10.1 upbm affinity estimate (log intensity, higher = more binding, comparable within an allelic series); in the assay with CRX [11], 10.3 upbm affinity estimate (log intensity, higher = more binding, comparable within an allelic series).

Take AAGCTCTC: the binding signal was 7.48 upbm affinity estimate (log intensity, higher = more binding, comparable within an allelic series) with HOXB4 [1]; 7.53 upbm affinity estimate (log intensity, higher = more binding, comparable within an allelic series) with HOXB4 [2]; 6.71 upbm affinity estimate (log intensity, higher = more binding, comparable within an allelic series) with PROP1 [5]; 6.64 upbm affinity estimate (log intensity, higher = more binding, comparable within an allelic series) with PROP1 [6]; 6.84 upbm affinity estimate (log intensity, higher = more binding, comparable within an allelic series) in the assay with PROP1 [7].

As to CCGGTCTC, the binding signal was 7.18 upbm affinity estimate (log intensity, higher = more binding, comparable within an allelic series) with SHOX [8]; 8.15 upbm affinity estimate (log intensity, higher = more binding, comparable within an allelic series) with VENTX [12]; 8.23 upbm affinity estimate (log intensity, higher = more binding, comparable within an allelic series) in the assay with VENTX [13]; 8.45 upbm affinity estimate (log intensity, higher = more binding, comparable within an allelic series) in the assay with HOXA7 [14]; 8.33 upbm affinity estimate (log intensity, higher = more binding, comparable within an allelic series) with ALX4 [15]; 8.1 upbm affinity estimate (log intensity, higher = more binding, comparable within an allelic series) with VENTX [16]. Further, the binding signal in the assay with ALX4 [17] is 8.34 upbm affinity estimate (log intensity, higher = more binding, comparable within an allelic series); in the assay with SHOX [18] it was 7.23 upbm affinity estimate (log intensity, higher = more binding, comparable within an allelic series); with VAX1 [19], 7.31 upbm affinity estimate (log intensity, higher = more binding, comparable within an allelic series); with VAX1 [20], 7.3 upbm affinity estimate (log intensity, higher = more binding, comparable within an allelic series); with HOXA7 [21] it was 8.44 upbm affinity estimate (log intensity, higher = more binding, comparable within an allelic series); with VAX1 [22], 7.04 upbm affinity estimate (log intensity, higher = more binding, comparable within an allelic series).

ACTGTTAA: the binding signal with SHOX [8] is 8.56 upbm affinity estimate (log intensity, higher = more binding, comparable within an allelic series).

With CAGTCGCG, the binding signal in the assay with SHOX [8] was 7 upbm affinity estimate (log intensity, higher = more binding, comparable within an allelic series); with CRX [23], 8.23 upbm affinity estimate (log intensity, higher = more binding, comparable within an allelic series); in the assay with CRX [24], 8.35 upbm affinity estimate (log intensity, higher = more binding, comparable within an allelic series); with SHOX [18] it was 7.2 upbm affinity estimate (log intensity, higher = more binding, comparable within an allelic series); in the assay with CRX [11] it was 8.3 upbm affinity estimate (log intensity, higher = more binding, comparable within an allelic series).
